About 2,000 (36%) of roughly 5,500 compounds were called active. Not shown: some 18% with an inconclusive outcome. Rule as the data show it: active = normalized growth mostly below about 0.91 (no sharp cut-off); inconclusive = no clear call, values can overlap the other calls; inactive = mostly above about 0.92. This is one part of the list.
Test: chemical genetic growth profiling, strain panel (AID 1159580);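 also: tested at 20 µM; growth read once vehicle control cultures reached saturation at 30 °C; 1 = growth at the plate median or of vehicle wells; lower values mean less growth of the strain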
Conditions: S. cerevisiae deletion strains, growth OD

Measured: normalized growth

CC(=O)NCCc1ccc(O)c(O)c1
inactive: locus YAL013W, strain DEP1, stronger effect = lower value 1.03 | locus YAL040C, strain CLN3, stronger effect = lower value 1.01 | locus YDR363W, strain ESC2, stronger effect = lower value 1.05 | locus YER002W, strain NOP16, stronger effect = lower value 1 | locus YJR075W, strain HOC1, stronger effect = lower value 1.02 | locus YNL128W, strain TEP1, stronger effect = lower value 0.999 | locus YNL153C, strain GIM3, stronger effect = lower value 0.986 | locus YNL175C, strain NOP13, stronger effect = lower value 1.01 | locus YNL197C, strain WHI3, stronger effect = lower value 1.01 | locus YNL224C, strain SQS1, stronger effect = lower value 0.998 | locus YOR083W, strain WHI5 (second series), stronger effect = lower value 1.02 | locus YPL241C, strain CIN2, stronger effect = lower value 1.01

Source: PubChem BioAssay AID1159580 (chemical genetic matrix, 2015)
